Results published in PubChem BioAssay AID602350 (Broad Institute, 2012).
Entries with a potency or affinity are not part of this list. Calls of active or inactive are those of the source.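 The calls were made as follows: active = absorbance falls by 30% or more versus neutral controls, with a potency fitted within twice the top valid dose; inconclusive = no clear call, values can overlap the other calls; inactive = change opposite to expected direction, plus the rest.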

Target: Protein disulfide-isomerase (Homo sapiens) (UniProt P07237)
Sequence (P07237 whole entry, looked up): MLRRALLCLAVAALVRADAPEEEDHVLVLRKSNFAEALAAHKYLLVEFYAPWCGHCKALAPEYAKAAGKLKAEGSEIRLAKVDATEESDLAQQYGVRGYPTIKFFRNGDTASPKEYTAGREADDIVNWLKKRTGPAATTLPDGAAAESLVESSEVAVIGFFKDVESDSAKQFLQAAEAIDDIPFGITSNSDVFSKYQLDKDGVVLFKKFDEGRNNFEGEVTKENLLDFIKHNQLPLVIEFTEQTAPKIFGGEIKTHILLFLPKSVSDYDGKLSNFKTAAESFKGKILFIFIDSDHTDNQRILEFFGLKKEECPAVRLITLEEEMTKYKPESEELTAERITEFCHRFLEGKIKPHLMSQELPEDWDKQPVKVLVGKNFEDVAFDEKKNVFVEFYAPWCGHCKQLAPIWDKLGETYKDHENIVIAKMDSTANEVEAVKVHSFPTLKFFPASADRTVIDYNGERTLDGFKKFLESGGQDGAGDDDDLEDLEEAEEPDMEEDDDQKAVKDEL
Test: PDI inhibitors, insulin aggregation turbidity, dose response, biochemical, absorbance, cherry-picked samples (AID 602350);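 also: 0% = neutral controls and -100% = rutin hydrate positive control wells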
Conditions: recombinant PDI insulin aggregation, absorbance 650 nm, 90 min; series mostly up to 19.5 µM; activity change, negative = inhibition: at the top concentration

Activity change, negative = inhibition, inactive:
CCOC(=O)Oc1c(OC)cc(C(=O)O[C@@H]2C[C@@H]3CN4CCc5c([nH]c6cc(OC)ccc56)[C@H]4C[C@@H]3[C@H](C(=O)OC)[C@H]2OC)cc1OC 6.28%
CN(C)CCN(C(=O)c1ccc(S(=O)(=O)N2CCc3ccccc32)cc1)c1nc2ccc(F)cc2s1 -1.71%
CN(c1ccccc1)S(=O)(=O)c1cc(C(=O)N2CCN(c3ncccn3)CC2)ccc1Cl 10.7%
C[C@@H](C(=O)NCc1ccccc1)N1C(=O)C2CC=CCC2C1=O (some centres not stated) -0.93%
CN(C)C(=O)CSc1nnc([C@H](Cc2ccccc2)NC(=O)OC(C)(C)C)o1 4.24%
COc1ccc(/C=C2\Sc3ccc(C(=O)NCCCN4CCCC4)cc3N(C)C2=O)cc1OC 3.6%
O=C(NCc1ccccc1)c1cc(C2CCCN(C(=O)C3CCCCC3)C2)on1 (configuration not stated) 7.02%
